From PubChem
Tau fibril ThT: qHTS for Inhibitors of Tau Fibril Formation, Thioflavin T Binding; recombinant tau K18 P301L, heparin-induced fibrillization, ThT fluorescence; Microtubule-associated protein tau (Homo sapiens), P10636; Potency, µM (doses to about 57.4 µM), without a hit: at the highest dose activity, negative = inhibition, actives largely listed as inhibitors; 270,000 compounds, 2.1% hits; also: potency is read from the fitted curve at half-maximal effect; nearly all actives have a fitted effect of over 55% in size
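In this qHTS, human K18 P301L tau is incubated with compound and heparin for 6 hr at 37 C, and Thioflavin T fluorescence then reports fibril load.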
FBPA coupling cs: qHTS Assay for Inhibitors of Fructose-1,6-bisphosphate Aldolase from Giardia Lamblia: Coupling assay counterscreen | coupling enzyme system counterscreen, AmpLite Red fluorescence | activity change, negative = inhibition, % at 58.2 µM, hits read low | 290,000 compounds, 0.67% hits | AID 2472, 2010; in the data active = activity change below about -30%
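Compounds tested against the coupling enzymes alone at 57.5 uM final; readout was AmpLite Red fluorescence (525/598 nm) after 20 min at RT.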
Tau fibril FP: qHTS for Inhibitors of Tau Fibril Formation, Fluorescence Polarization. Microtubule-associated protein tau (Homo sapiens), P10636. K18 P301L tau heparin fibrillization, Alexa594 FP, 6 h. Potency, µM (series often up to 57.7 µM), inactives show top-dose activity, negative = inhibition, actives largely listed as inhibitors. 280,000 compounds, 0.39% hits. AID 1468, 2008; also: potency is read from the fitted curve at half-maximal effect; nearly all actives have a fitted effect of over 55% in size
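Quantitative HTS format: compounds meet 15 uM recombinant K18 P301L tau and Alexa 594-tau tracer in 100 mM sodium acetate pH 7; 20 uM heparin triggers fibrillization at 37 C over 6 hr; FP gives the signal.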
Tau fluor counter: Counterscreen qHTS for Inhibitors of Tau Fibril Formation, Fluorescence Polarization | tau K18 P301L (four-repeat tau fragment) Alexa594 fluorescence, heparin fibrillization | Potency, µM (titrated, usually from 57.7 µM), for the others: at the highest dose activity change, negative = decrease | 280,000 compounds, 0.93% hits; also: potency is read from the fitted curve at half-maximal effect; nearly all actives have a fitted effect of over 55% in size
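Human K18 P301L tau (15 uM unlabeled plus 0.24 uM Alexa 594-labeled, final) in 100 mM sodium acetate pH 7 was mixed with compound and 20 uM heparin and incubated 6 hr at 37 C.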
USP1 inh: Inhibitors of USP1/UAF1: Primary Screen; Ubiquitin carboxyl-terminal hydrolase 1 (Homo sapiens), O94782; recombinant USP1/UAF1, Ub-Rhodamine cleavage fluorescence; Potency, µM (series often up to 57.1 µM), inactives show top-dose activity change, negative = inhibition, most hits filed as inhibitors; 390,000 compounds, 0.23% hits; AID 743255, 2014; also: potency is read from the fitted curve at half-maximal effect; nearly all actives have a fitted effect of over 60% in size
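1 nM enzyme complex + cpd, 15 min RT; start with Ub-Rho 150nM final; kinetic fluorescence ex 480/em 540, 6 reads q60 s. Buffer 50mM HEPES pH 7.8, 0.5mM EDTA, 0.1 mg/ml BSA, 1mM TCEP, 0.01% Tween-20.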
* = called active by the depositor; ? = inconclusive; . = not tested or not shown; ! = not active in a repeat; [ ] = remark or other dose. In the library only some 2.3% were active in any assay of this set; here they are far more common. Unless noted, calls follow the shape of the dose curve; as a rule, active = well fitted curve in the direction sought with a large enough effect; inconclusive = small, poorly fitted or top-dose-only effect, or another doubt; inactive = no such curve, though single readings can be large; an effect the other way counts as inactive or inconclusive. % is scaled to controls: 0 for no effect and ±100 for the full control effect.

SMILES | Tau fibril ThT | FBPA coupling cs | Tau fibril FP | Tau fluor counter | USP1 inh
O=C1C=CC(O)(c2cc(=O)c3c(O)cc(O)cc3o2)C=C1 | 13µM* | 1 | 11µM* | -25% | ?
Nc1ncnc2nc(SCC(=O)Nc3cccc(C(F)(F)F)c3)[nH]c12 | . | 0 | . | . | -41%
CCOc1ccc(C2C(C#N)=C(N)SC(N)=C2C#N)cc1OC | ? | -39* | -3% | -25% | .
Cc1ccc[n+](C(C(=S)NCc2ccco2)=C([O-])c2ccccc2Cl)c1 | . | . | . | . | -19%
Oc1ccc(/C=N/Nc2cc(N3CCOCC3)nc(N3CCOCC3)n2)cc1O | ? | -11 | -5% | ? | -15%
O=c1c(O)c(-c2ccccc2O)oc2cc(O)cc(O)c12 | . | 0 | . | . | .
O=C(OCC(=O)C12CC3CC(CC(C3)C1)C2)c1ccc(O)cc1 | . | . | . | . | -15%
CCN(CC)CCNC(=O)c1[nH]c2ccccc2c1Sc1ccc(Cl)cc1 | 4% | . | 0% | -20% | -21%
Cc1ccc(OCCn2cc(/C=C3\C(=O)NN(c4ccccc4)C3=O)c3ccccc32)cc1 | 7.1µM* | -6 | ? | ? | -16%
COc1cc(/C=N/Nc2nc3c(c(=O)n(C)c(=O)n3C)n2Cc2ccccc2)ccc1OC(=O)c1ccco1 | ? | -9 | ? | 7.9µM*[quencher] | -11%
CCC(O)c1cc2c(cc1NC(=O)c1ccccc1F)OCCO2 (configuration not stated) | 4% | . | 6% | 3% | -15%
COc1ccc(/C=N/NC(=S)Nc2ccccc2[N+](=O)[O-])cc1O | 4.5µM* | -1 | -5% | 16µM*[quencher] | -20%
COc1ccc(Nc2cc(C(=O)NCCCN3CCN(c4ccccc4F)CC3)c3ccccc3n2)c(OC)c1 | ? | . | 5% | 7.1µM*[quencher] | -18%
Cc1ccc(Cl)cc1-n1ncc2c(Nc3ccc4c(c3)OCCO4)ncnc21 | -4% | . | 12% | ? | -15%
C[C@@](Cc1ccc(O)c(O)c1)(NN)C(=O)O | 14µM*! | 0 | ? | ? | -12%
CCSc1nnc2n(-c3cccc(C)c3)c(=O)c3c4c(sc3n12)CCCC4 | -19% | . | 5% | -16% | -21%
O=S(=O)(c1cccc(C(F)(F)F)c1)n1c(/C=C/c2ccccc2)nc2ccccc21 | 3% | . | ? | -15% | -22%
Cc1cccc(N2C(=O)C(Cl)=C(N3CCOCC3)C2=O)c1 | 16µM* | 5 | 25µM* | ? | -20%
CC(=O)N(Cc1ccc(F)cc1)c1cccc(C)c1C | -7% | 0 | 0% | -13% | -7%
C=C1C[C@]23CC[C@H]4C(CO)(CO)C[C@@H](O)C[C@@]4(C)[C@@H]2CC[C@H]1C3 | -9% | 5 | 1% | -11% | .
O=C(Cn1c(=O)n(Cc2nc(-c3ccccc3)no2)c(=O)c2cc3c(cc21)OCO3)Nc1ccc(Cl)cc1 | 24% | . | 20µM* | -11% | -6%
COc1cc(C=O)c([N+](=O)[O-])cc1OC | 3.2µM* | -61* | 6.3µM* | ? | .
C=CC1=C2C=C(C3CC3)N(C3CC3)C=C2C(=O)C(C)(OC(=O)c2ccco2)C1=O (configuration not stated) | 1%[11.5 µM] | -11 | -11%[11.6 µM] | -3%[11.6 µM] | ?
Cc1cc(C)cc(OCC(=O)Nc2ccc(S(=O)(=O)Nc3onc(C)c3C)cc2)c1 | -6% | . | 14% | 2% | -15%
Cc1ccc(O)c(N=Nc2ccccc2)n1 | 18µM* | 1 | 8% | -14% | ?
Cc1cc(O)ccc1Nc1nc(-c2sc(N)nc2C)cs1 | 13µM* | 5 | ? | ? | -18%
CCOc1ccc(NC(=O)Cn2c(=O)n(Cc3ccco3)c(=O)c3ccc(C(=O)NC4CCCC4)cc32)cc1 | 2% | . | 16µM* | ? | -23%
Cc1ccc(NC(=O)Cn2c(=O)n(CCCCC(=O)NCCc3ccccc3)c(=O)c3ccccc32)cc1 | 11% | . | ? | -12% | -7%
